SARS PLP yeast – qHTS of Yeast-based Assay for SARS-CoV PLP | S. cerevisiae expressing SARS-CoV PLpro, growth rescue | Potency, µM (highest dose often 32.9 µM), usual class: activators | actives 0.19% (n = 330,000); calls by dose curve; further: nearly all actives have a fitted effect of over 55% in size
HCMV inh – qHTS Assay for inhibitors of the human cytomegalovirus (HCMV) | activity change, negative = inhibition, % at 57.5 µM | HFF cells, HCMV-luciferase reporter, 72 h; active compounds read low | actives 4.5% (n = 410,000) | AID 1259415, 2018; in the data active means activity change below about -60%; inconclusive means no clear call, values can overlap the other calls; inactive means above about -39%
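Inhibition of viral replication was scored as loss of reporter luminescence in HFFs infected with HCMV-luciferase (MOI 1 PFU/cell) for 72 h; compounds tested at 2 doses, normalized to buffer and Salinomycin controls.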
MARV entry inh – qHTS for inhibitors of binding or entry into cells for Marburg Virus; Marburg virus pseudotyped entry inhibition, cell reporter; actives 1.8% (n = 300,000); Potency, µM (titrated, usually from 37.8 µM), actives largely listed as inhibitors; calls by dose curve; tested in HEK293 cells
HCV inh – qHTS Assay for Inhibitors of Hepatitis C Virus (HCV) | Huh7.5.1 HCVcc-Cre infection, luciferase reporter, 44 h | Potency, µM (highest dose often 41.8 µM), usual class: inhibitors | actives 3.4% (n = 340,000) | AID 651820, 2012; active means well fitted inhibition curve with a large enough effect; inconclusive means small, poorly fitted or top-dose-only effect, or another doubt; inactive means no such curve, though single readings can be large or run the other way
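Cells (1,000/well) were plated 4 h before compound, then infected with HCVcc-Cre virus (~0.5 moi). After 44 h further culture, infection was read as luciferase luminescence following a 15 min substrate incubation at room temperature.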
FMDV inh – High Throughput Screening for Foot and Mouth Disease Virus Antivirals. FMDV antiviral cell-based qHTS. Potency, µM (titrated, usually from 57.9 µM), hits mostly inhibitors. AID 1159524, 2015. actives 1.2% (n = 410,000); calls by dose curve; tested in HEK293T cells; further: read-out not given here; nearly all actives have a fitted effect of over 45% in size
LASV entry inh – qHTS for Inhibitors of binding or entry into cells for Lassa Virus; Lassa virus pseudotype entry inhibition, cell reporter; Potency, µM (doses to about 37.9 µM), hits mostly inhibitors; actives 1.2% (n = 300,000); AID 540256, 2011; calls by dose curve; tested in HEK293 cells; further: nearly all actives have a fitted effect of over 50% in size
A number is an active result; . = inactive; ? = inconclusive; / = no result given; [ ] = remark or other dose. The list is not random: actives were taken first. Their share in the collection is about 8%.

SMILES | SARS PLP yeast | HCMV inh | MARV entry inh | HCV inh | FMDV inh | LASV entry inh
CCCS(=O)(=O)c1c(S(=O)(=O)CCC)c2cc(C(C)(C)C)ccn2c1C(=O)c1ccccc1 | / | -64 | ? | / | ? | ?
CCC(=O)N1CCc2cc(Br)cc(S(=O)(=O)CCC(=O)NCCOC)c21 | . | -84.0 | . | . | . | .
COc1ccc2c(c1)C(c1cccs1)=NNC(c1ccncc1)=N2 | . | . | / | 11µM | . | /
CCc1cc2cc(C)ccc2nc1SCC(=O)N1CC(=O)Nc2ccccc21 | . | ? | ? | 7.1µM | . | /
Cc1ccc(-c2ccc(/C=N/NC(N)=S)o2)cc1 | . | . | ? | 11.2µM | . | ?
CC/C(=N/Nc1ccccc1)c1cnnc(-c2ccccc2)n1 | . | ? | . | 8.9µM | . | .
O=C(c1cccs1)N1CCc2ccccc21 | . | . | . | ? | . | .
CCOC(=O)C/C(N)=N/NC(=O)c1ccc(Cl)cc1Cl | . | ? | . | . | . | .
CCCn1c(=N)n(CC(O)COc2cccc(C)c2)c2ccccc21 (stereo not drawn) | . | . | 8.2µM | ? | ? | .
CC(C)(C)OC(=O)N1CCC(c2c(C(=O)N3CCN(c4ccccn4)CC3)cnn2-c2ccc(F)cc2F)CC1 | / | . | / | / | . | ?
CCc1cccc(CC)c1NC(=O)CSc1nc2ccc(N3C(=O)C4C(C3=O)[C@H]3C=C[C@@H]4C3)cc2s1 (stereo partly drawn) | . | -71.5 | . | ? | ? | .
COc1ccc(-c2cc([C@H]3[C@@H]4C=CCC[C@@]4(C)C(=O)N3Cc3ccccc3)ccc2F)cc1OC | . | . | / | 10µM | ? | /
CC(=O)O[C@H]1C[C@H]2CC[C@@H]3[C@H]4C[C@@H]([N+]5(C)CCCCC5)[C@@H](OC(C)=O)[C@]4(C)CC[C@@H]3[C@@]2(C)C[C@@H]1[N+]1(C)CCCCC1 | / | / | / | / | . | /
COc1cccc(Cn2cccc(NC(=O)Nc3ccccc3C)c2=O)c1 | . | . | / | 10µM | ? | /
Cc1ccc(S(=O)(=O)c2nc(-c3cccs3)oc2SCC(=O)Nc2cc(C)cc(C)c2)cc1 | / | . | ? | / | . | .
Fc1ccc([C@H]2CCNC[C@H]2COc2ccc3c(c2)OCO3)cc1 | / | / | 16µM | / | . | /
Cc1nc(-c2ccc(S(=O)(=O)N(C)Cc3ccccc3)cc2)co1 | / | . | / | / | . | .
COc1cc(C2C(C(=O)Nc3ccccc3C)=C(C)Nc3nc(SCc4cc(C)ccc4C)nn32)ccc1O (stereo not drawn) | / | -74 | / | / | . | .
CC(Oc1ccccc1)C(=O)Nc1ccc(C(=O)OCc2cc(=O)n3nc(C4CC4)sc3n2)cc1 (stereo not drawn) | / | ? | / | / | 28µM | ?
COc1ccc(-n2ncc3c(=O)n(CC(=O)Nc4ccc5c(c4)OCCO5)cnc32)cc1 | . | -60.1 | ? | . | . | ?
Cc1ccc(S(=O)(=O)c2c(O)cc(C)c(NS(=O)(=O)c3ccc(Br)cc3)c2C)cc1 | / | . | ? | / | . | .
CC(C)Cc1nc2oc3c(Cl)ncnc3c2c2c1CCCC2 | . | . | . | . | ? | .
CN(C)C(=O)c1ccc(Nc2nccc3c2cc(-c2ccsc2)n3C)cc1 | / | . | / | / | / | /
COc1ccc(/C=C/C(=O)OCC(=O)c2ccc3c(c2)NC(=O)CO3)c(OC)c1 | . | ? | / | 11.2µM | . | /
CCc1ccc(CNC(=O)CCc2c(C)nn(-c3ccc(N4CCCCC4)nn3)c2C)cc1 | / | . | / | / | . | ?
SMILES | SARS PLP yeast | HCMV inh | MARV entry inh | HCV inh | FMDV inh | LASV entry inh
COc1ccc(N(C)S(=O)(=O)c2cccc(C(=O)Nc3ccc(-n4cnnn4)cc3)c2)cc1 | . | ? | ? | ? | 40µM | .
COc1ccc(N=C2SC(CC(=O)Nc3ccccc3OC)C(=O)N2Cc2ccco2)cc1 (stereo not drawn) | . | . | ? | ? | . | 16.4µM
Cc1ccc(CCNC(=O)c2c(C)oc3ncnc(N4CCOCC4)c23)cc1 | / | . | / | / | . | ?
Cn1cc(CNC(=O)c2cc(COc3ccc4c(c3)CCCC4)on2)cn1 | . | . | . | . | . | .
NC(=O)CSc1nnnn1-c1cccc(Cl)c1 | . | . | . | . | . | .
COc1ccc(C(C(=O)Nc2ccc(C(C)C)cc2)N(C)C(=O)Cc2cccs2)cc1 (stereo not drawn) | / | . | . | / | . | ?
COc1ccccc1NS(=O)(=O)c1cccc(NC(=O)Nc2ccccc2)c1 | . | ? | ? | ? | ? | 15µM
Cn1cc(C(=O)c2ccc(Cl)cc2Cl)cc1C(=O)N/N=C(\N)COc1ccc(F)cc1 | . | . | ? | 10µM | ? | ?
COc1nc(NC(=O)c2ccc(F)cc2)nc(OC)c1-c1ccccc1 | . | -64 | ? | ? | . | /
CC(NCc1ccc(OCc2ccc(Cl)cc2)cc1)C(O)c1ccccc1 (stereo not drawn) | . | . | 12.6µM | 10µM | . | ?
CCCNC(=O)c1oc2ccc3c(c2c1C)C=CC(C)(C)O3 | . | -61 | ? | ? | . | .
COc1cc(-c2noc(-c3ccc(NCc4cccnc4)c([N+](=O)[O-])c3)n2)cc(OC)c1OC | / | . | . | / | ? | .
COC(=O)CN1C(C(=O)c2ccccc2)=C(OC(=O)c2ccc(C)cc2)c2ccccc2S1(=O)=O | / | . | ? | / | . | .
CCc1nn2c(=O)cc(COC(=O)c3ccc(NC(=O)c4cccs4)cc3)nc2s1 | / | . | / | / | . | .
CCN(C(=O)CN(C)Cc1c(F)cccc1Cl)c1c(N)n(Cc2ccccc2)c(=O)[nH]c1=O | . | -65 | ? | . | . | .
Cc1ccccc1-c1ccc2ncnc(NCc3cccnc3)c2c1 | / | / | / | / | . | /
Cc1ccn2c(Nc3ccc(F)cc3)c(-c3ccccn3)nc2c1 | / | . | . | / | . | .
NC1=NC(=O)C2N=CN(COCCO)C2=N1 (stereo not drawn) | / | / | . | / | / | /
O=C(c1ccc(F)cc1F)C1CCN(c2ccc([N+](=O)[O-])cn2)CC1 | . | -77.4 | ? | 4.47µM | ? | .
CCN1C(=NCc2ccco2)N[C@@H](CCc2ccccc2)[C@H](C(=O)OC)[C@H]1C | / | / | . | / | / | ?
COc1ccc(Cl)cc1C(=O)CSc1nnnn1C1CCCCC1 | . | -62 | ? | ? | . | .
CC(C)[C@H](NC(=O)c1ccccc1)C(=O)OCC(=O)c1ccc2c(c1)NC(=O)CO2 | ? | . | . | . | . | ?
COc1ccccc1OC1=NS(=O)(=O)c2ccccc21 | . | . | . | . | 39.8µM | .
CC(C)c1ccc(NC(=O)Cn2c(=O)n(Cc3nc(-c4ccccc4)no3)c(=O)c3cc4c(cc32)OCO4)cc1 | / | . | / | / | . | .
Nc1c2c(nc3ccccc13)N(C1CCCCC1)CC2 | . | . | 10µM | 0.32µM | . | .
O=C1CC(c2ccccc2)Sc2ccccc2N1Cc1ccc(F)cc1 (stereo not drawn) | / | . | . | / | ? | /
